The values that follow come from PubChem BioAssay (NCI).

Some test systems named below: SK-MEL-2 melanoma; EKVX NSCLC; SN12C renal; UO-31 renal; TK-10 renal; ACHN renal; CAKI-1 renal; A498 renal; MOLT-4 leukemia; CCRF-CEM leukemia.
What all share (assay): NCI-60 one-dose screen, 48 h (100 = growth as untreated, 0 = no growth, -100 = all killed)
Holding throughout (details): 10 µM unless noted

The structures appear in SMILES notation. Compounds without any hit were thinned out: in the full panel of roughly 83,000, 20% have a hit.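 Plates (96-well) were seeded with cells, treated with compound at one concentration, and incubated for 48 hours before percent growth was determined.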 Unmarked numbers belong to inactive results. Calls of active or inactive are those of the source. How the source made its calls: active means growth percent below 10; inactive means the rest.

Regarding `N#CC1=C(N)Oc2ccc3ccccc3c2C1c1ccccc1` (centres undefined), the growth was 49.7% with SK-MEL-2 melanoma; 39% with EKVX NSCLC; 42.2% with SN12C renal; 44.9% in the assay on UO-31 renal; 121% in the assay with TK-10 renal; 37.3% in the assay with ACHN renal. Moreover, the growth is 23.3% with CAKI-1 renal, 21.5% in the assay on A498 renal and 32.6% in the assay on MOLT-4 leukemia.
As for `COC(=O)[C@]12CC[C@@H](C)[C@H](C)[C@@H]1C1=CC[C@@H]3[C@@]4(C)C[C@@H](OC(C)=O)[C@H](O)[C@@](C)(CO)[C@@H]4[C@H](O)C[C@@]3(C)[C@]1(C)CC2`, the growth in the assay on SK-MEL-2 melanoma is -84.2% (active); in the assay on EKVX NSCLC, -91.8% (active); in the assay on SN12C renal it was -78.3% (active); in the assay with UO-31 renal, -74.1% (active); in the assay on TK-10 renal, -96.9% (active); with ACHN renal, -88.3% (active). For the same molecule, the growth in the assay on CAKI-1 renal was -85.6% (active); in the assay on A498 renal, -95.9% (active); with CCRF-CEM leukemia it was -68% (active); in the assay with MOLT-4 leukemia, -55.9% (active).
Turning to `Cc1ccccc1-c1nc(C(Cl)Cl)nc2cc(-c3ccccc3)nn12`, the growth in the assay on SK-MEL-2 melanoma was 101%; in the assay on EKVX NSCLC, 57.8%; in the assay with SN12C renal, 81.4%; with UO-31 renal, 57.2%; with TK-10 renal it was 65.1%; in the assay with ACHN renal, 41.1%. The growth was 44.8% with CAKI-1 renal, 85.4% in the assay with A498 renal and 83.9% in the assay with MOLT-4 leukemia.
Turning to `Cc1ccc(-c2nc([P+](c3ccccc3)(c3ccccc3)c3ccccc3)c(N3C[C@H]4C[C@H](C3)c3cccc(=O)n3C4)o2)cc1`, the growth in the assay on SK-MEL-2 melanoma is 87.7%; in the assay with EKVX NSCLC, 80.6%; with SN12C renal, 95.2%; in the assay on UO-31 renal, 83.6%; in the assay with TK-10 renal, 98.8%; in the assay with ACHN renal, 109%. Besides, the growth is 98.5% in the assay with CAKI-1 renal, 78.4% with CCRF-CEM leukemia and 96.6% in the assay with MOLT-4 leukemia.
In the case of `Cc1ccc(NC2CC(=O)N(c3c(C)cc(C)cc3C)C2=O)c(C)c1` (centres undefined), the growth was 112% in the assay with SK-MEL-2 melanoma; 95.3% with EKVX NSCLC; 97.2% with SN12C renal; 81.2% in the assay on UO-31 renal; 106% with TK-10 renal; 101% with ACHN renal. The growth is 95.6% with CAKI-1 renal, 105% in the assay with A498 renal and 94.6% in the assay on MOLT-4 leukemia.
On to `Nc1ccc(Br)cn1`, for which the growth is 98.8% in the assay with SK-MEL-2 melanoma; 110% in the assay on EKVX NSCLC; 96.3% in the assay on SN12C renal; 93.4% with UO-31 renal; 107% with TK-10 renal; 109% with ACHN renal. Also, the growth in the assay with CAKI-1 renal is 113%; with CCRF-CEM leukemia it was 80.4%; with MOLT-4 leukemia, 91.5%.
For the molecule `COc1ccc(/C=C/C(=O)NCC(C)O)cc1` (centres undefined), the growth is 93.3% in the assay with SK-MEL-2 melanoma; 99.4% in the assay with EKVX NSCLC; 105% in the assay on SN12C renal; 81.9% with UO-31 renal; 89.1% with TK-10 renal; 102% in the assay on ACHN renal. In addition, the growth in the assay on CAKI-1 renal was 95.8%; with A498 renal it was 92.7%; with CCRF-CEM leukemia it was 106%; in the assay on MOLT-4 leukemia, 109%.
As for `COc1ccc2c(c1)C(Br)=C(CCO)C2c1ccccc1` (centres undefined), the growth was 85% in the assay on SK-MEL-2 melanoma; 75.8% in the assay on EKVX NSCLC; 99.2% in the assay with SN12C renal; 62.4% in the assay on UO-31 renal; 67% with TK-10 renal; 4.96% (active) in the assay on ACHN renal. Also, the growth with CAKI-1 renal is 37%; in the assay on A498 renal it was 35.6%; in the assay on MOLT-4 leukemia, 114%.
Regarding `Cc1cc(C)n(Cc2cc(C(C)(C)C)cc(C(C)(C)C)c2)c(=O)c1C#N`, the growth is 107% in the assay with SK-MEL-2 melanoma; 75.2% with EKVX NSCLC; 90% in the assay with SN12C renal; 80.5% with UO-31 renal; 107% in the assay with TK-10 renal; 98.4% with ACHN renal. Further, the growth was 104% in the assay on CAKI-1 renal, 97% in the assay with A498 renal and 76.6% in the assay on MOLT-4 leukemia.
Regarding `CCOC(=O)c1ccc2c(c1)[n+](=O)c(C(=O)C1CCCS1)c(C(F)(F)F)n2[O-]` (centres undefined), the growth was -87.3% (active) with SK-MEL-2 melanoma; -77% (active) in the assay with EKVX NSCLC; -47.3% (active) in the assay with SN12C renal; -92.4% (active) in the assay with UO-31 renal; -96.5% (active) in the assay with TK-10 renal; -86.9% (active) in the assay on ACHN renal. Moreover, the growth with CAKI-1 renal is -85.4% (active); in the assay with CCRF-CEM leukemia, -44% (active); in the assay with MOLT-4 leukemia it was -67.3% (active).
With `O=C(O)c1cccc2c1Cc1cc([N+](=O)[O-])ccc1-2`, the growth with SK-MEL-2 melanoma is 102%; with EKVX NSCLC it was 61.9%; in the assay on SN12C renal, 103%; in the assay with UO-31 renal it was 103%; with TK-10 renal it was 123%; with ACHN renal, 102%. Moreover, the growth was 89.5% in the assay on CAKI-1 renal, 93.1% in the assay with A498 renal and 94% in the assay on MOLT-4 leukemia.
On to `COC(=O)[C@]12CC[C@@H](C(/C=C/c3cccnc3)=N/O)[C@@H]1[C@H]1CC[C@@H]3[C@@]4(C)CC(=C/c5cccnc5)/C(=N/O)C(C)(C)[C@@H]4CC[C@@]3(C)[C@]1(C)CC2`, for which the growth in the assay on SK-MEL-2 melanoma was 46%; in the assay on EKVX NSCLC, 26%; in the assay with SN12C renal, 44.5%; with UO-31 renal, 19.5%; in the assay on TK-10 renal, 67.9%; in the assay on ACHN renal, 42.9%. Moreover, the growth with CAKI-1 renal is 23.7%; in the assay on A498 renal, 92.5%; in the assay on MOLT-4 leukemia, 2.12% (active).
Take `COc1ccc(/C=C/C(=O)NCCO)cc1`: the growth is 103% in the assay on SK-MEL-2 melanoma; 98.7% in the assay with EKVX NSCLC; 108% with SN12C renal; 84.6% with UO-31 renal; 92% in the assay with TK-10 renal; 101% in the assay with ACHN renal. Further, the growth in the assay with CAKI-1 renal was 90.8%; in the assay on A498 renal, 85%; with CCRF-CEM leukemia, 104%; with MOLT-4 leukemia, 101%.
Take `COc1cc2ncnc(Nc3ccc(Oc4ccnc(C)c4)c(C)c3)c2cc1NC(=O)CC1CCSS1` (centres undefined): the growth in the assay on SK-MEL-2 melanoma was -57.7% (active); with EKVX NSCLC it was -1.66% (active); in the assay with SN12C renal it was 21.3%; in the assay on UO-31 renal it was -23.7% (active); in the assay with TK-10 renal, -68.6% (active); with ACHN renal it was 10.5%. In addition, the results for the growth in the assay with CAKI-1 renal, in the assay on A498 renal and in the assay with MOLT-4 leukemia were 3.34% (active), 66.8% and -56.8% (active), respectively.
